# Screening data from PubChem BioAssay.
# F-actin modifier – modifiers of F-actin cytoskeleton organization, primary screen, imaging, HUVEC, phalloidin staining, high-content imaging. HUVEC TNFa F-actin phalloidin imaging. inhibition, % at 2 µM. 0.18% of 91,000 active. AID 836, 2007;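 active = inhibition above the batch mean plus 3 SD and confirmed as a hit by visual image inspection, cut at about 30% in these data, passing the limit was not always enough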
# E-sel TNF inh – E-selectin induction blockers in HUVEC – imaging, immunofluorescence, high content, primary screen | inhibition, % at 2 µM | 0.71% of 120,000 active | HUVEC TNFa-induced E-selectin immunofluorescence;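 active = inhibition above the batch mean plus 3 SD, and confirmed as a hit on visual image review, cut at about 43% in these data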
# VCAM1 TNFa inh – inhibitors of TNFa-induced VCAM1 expression, primary screen, imaging, HUVEC, TNFa stimulus, immunofluorescence; HUVEC TNFa-induced VCAM-1 immunofluorescence, high-content imaging; inhibition, % at 2 µM; 0.48% of 95,000 active; AID 802, 2007;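 active = inhibition above the batch mean plus 3 SD, with images confirmed as a hit by eye, cut at about 37% in these data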
# TNFa cytotox – cytotoxicity in TNFa-stimulated HUVEC, primary screen, cytotoxicity control for VCAM1 expression modulator project, imaging, Hoechst nuclei count. HUVEC TNFalpha-stimulated, Hoechst cell count. cell count reduction, % at 2 µM. 0.17% of 93,000 active. AID 848, 2007;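 active = cell count reduction exceeding the screen mean by over 5 SD, scaled to untreated wells per plate, cut at about 78% in these data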;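 also: cells counted after 24 h of TNF alpha exposure following the 1 h pretreatment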
# A number is an active result; i = inactive; nt = no result shown. Most compounds without a hit are left out; they make up all but 1.2% or so of the library.
SMILES,F-actin modifier,E-sel TNF inh,VCAM1 TNFa inh,TNFa cytotox
Cc1ccc(NC(=O)c2ccc(NCc3ccco3)c([N+](=O)[O-])c2)cc1Cl,nt,i,nt,nt
CCOC(=O)CCCn1nc(C)n2c(cc3sccc32)c1=O,i,i,i,i
Cc1cccc(NC(=O)c2ccc(NS(=O)(=O)c3c(C)noc3C)cc2)c1,i,100,i,i
CN=C(Nc1cc(C)nn1CCC#N)c1ccccc1F,67,i,i,i
O=C(NCCOC12CC3CC(CC(C3)C1)C2)c1cccc(Br)c1,i,i,i,i
CNc1ccc(Oc2nc([N+](=O)[O-])nn2C)cc1,nt,i,nt,nt
COc1cccc(C(=O)COc2cccc(NC(=O)c3cccc([N+](=O)[O-])c3)c2)c1,i,i,49,i
CCN(CC)c1ccc(NC(=O)COC(=O)/C=C/c2nc3ccccc3s2)cc1,nt,62,nt,nt
CCOC(=O)N1CCN(C(=O)c2ccc(Oc3ccc([N+](=O)[O-])cc3)cc2)CC1,nt,62,nt,nt
O=C(NC1CCCCC1)N(CCN1CCOCC1)Cc1cc2cc3c(cc2[nH]c1=O)OCCO3,33,nt,i,i
COc1cc2[nH]c(=O)n(CCCCCC(=O)NCCCN3CCCC3=O)c(=O)c2cc1OC,i,i,i,i
Cc1ccc(NC(=O)ON=C2CCCC2)cc1,nt,i,nt,nt
Cc1ccc2[nH]c(-c3ccccc3)cc(=O)c2c1,i,nt,64,i
Cc1ccc2nc3cc([N+](=O)[O-])cc([N+](=O)[O-])c3cc2c1,nt,99,nt,nt
CCOc1cc2[nH]c(=O)n(CCCN3CCCC3=O)c(=O)c2cc1OCC,i,46,i,i
COc1ccc(OC)c(-c2cc(C(=O)Nc3c(C)nn(Cc4ccccc4C)c3C)no2)c1,i,nt,i,i
CSc1cccc(NC(=O)C2CCCN(S(=O)(=O)c3ccc(F)cc3)C2)c1 (configuration not stated),i,59,i,i
CCN(c1ccccc1)S(=O)(=O)c1ccc(N)c(OC)c1,i,i,i,i
COc1ccc(-n2nc3c(c2NC(=O)c2ccc(Br)cc2)CS(=O)C3)cc1 (configuration not stated),i,nt,i,i
COc1ccc(Nc2cc(C(=O)NCCCN3CCOCC3)c3ccccc3n2)cc1OC,35,i,i,i
CCn1cc(S(=O)(=O)CC(=O)Nc2cc(C)ccc2C)c2ccccc21,i,62,i,i
COc1cccc(C(=O)N(c2ccc(C)cc2)C2C=CS(=O)(=O)C2)c1 (configuration not stated),nt,i,nt,nt
COc1ccc(C(=O)/C=C/Nc2ccc([N+](=O)[O-])cc2C)c(OC)c1,i,100,i,i
COc1cccc(=O)c2c(C)n(-c3cc(C)cc(C)c3)c(C)c12,i,67,i,i
CCN1CCCC1CNC(=O)C(=O)NC1CC1 (configuration not stated),nt,i,nt,nt
SMILES,F-actin modifier,E-sel TNF inh,VCAM1 TNFa inh,TNFa cytotox
COc1cccc(S(=O)(=O)Nc2ccc(C(=O)N3CCN(C(=O)c4ccco4)CC3)cc2)c1,i,97,i,i
O=C(NCCN1CCOCC1)c1c[nH]c2ccc(S(=O)(=O)N3CCOCC3)cc2c1=O,nt,i,nt,nt
CCc1nc2oc3ccccc3c(=O)c2c(=O)n1CCOC,i,nt,87,97
C/C(=N\NC(=O)CN1CCN(Cc2ccc(C)cc2)CC1)c1ccncc1,nt,i,nt,nt
O=C(Nc1ccc2nc(SCc3ccc(Cl)cc3)sc2c1)c1ccccc1C(=O)N1CCOCC1,i,53,i,i
CCC(=O)Nc1nc(-c2ccccc2)ns1,i,i,58,nt
COc1ccc(CCNC(=O)c2ccc(N(C)S(=O)(=O)c3ccc(C)cc3)cc2)cc1OC,nt,i,nt,nt
COc1cc(C2C(C#N)=C(N)Oc3c2oc(CO)cc3=O)cc(OC)c1OC (configuration not stated),i,100,i,i
COC(=O)c1cc2c(s1)CS(=O)C2 (configuration not stated),nt,96,nt,nt
CCOc1c(Br)cc(CNc2ccc3c(c2)OCCO3)cc1OC,i,i,i,i
CCN(CC)CCCNC(=O)c1cn(CCOC)c(=O)c2c1c1ccccc1n2C,i,i,i,i
CC(C(=O)Nc1ccc(F)c(F)c1F)N(C)CC(=O)Nc1ccccc1Br (configuration not stated),nt,i,nt,nt
CCN(CC)c1ccc(N2C(=O)/C(=C\c3cccs3)SC2=S)cc1,i,i,i,i
COc1ccc(N2C(=O)CSC2c2cccs2)cc1 (configuration not stated),nt,i,nt,nt
COC(=O)c1ccsc1NC(=O)C1=COCCO1,i,nt,i,92
CC1(c2ccc(OC(F)F)cc2)NC(=O)N(/N=C/c2c(O)ccc3ccccc23)C1=O (configuration not stated),nt,i,nt,nt
COCCn1c(C(C)C)nc2oc3ccccc3c(=O)c2c1=O,i,nt,i,i
CC(c1ccccc1)N1C(=O)c2ccccc2C1O (configuration not stated),i,nt,i,i
Cc1cc(C)n(Cc2ccc(NC(=O)c3nn(C)cc3[N+](=O)[O-])cc2)n1,i,i,i,i
COc1cccc(=O)c2c(C)n(C)c(C)c12,i,i,i,i
CCCC1=Nc2cc(C(=O)NCCCOCC)ccc2Sc2ccccc21,i,i,94,i
CC(=O)c1cccc(NS(=O)(=O)N2CCCCC2)c1,i,81,i,i
CCCCOc1ccc(/C=C/C(=O)OCC(=O)NC(=O)NCC(C)C)cc1OCC,nt,84,nt,nt
Cc1cc(C)c2nc(SCC(=O)N3CC(=O)Nc4ccccc43)c(C#N)cc2c1,i,i,100,89
COc1cccc(C(=O)Nc2cccc(OC(C)=O)c2)c1,i,i,i,i
SMILES,F-actin modifier,E-sel TNF inh,VCAM1 TNFa inh,TNFa cytotox
Cc1nc2c(sc3nc4c(cc32)COC(C)(C)C4)c(=O)o1,i,81,i,i
O=C1C(=O)N(CCCn2ccnc2)C(c2cccnc2)/C1=C(/O)c1ccc(Br)cc1 (configuration not stated),i,i,i,i
C=CCn1c(SCc2c(C)noc2C)nc2ccccc2c1=O,i,i,60,i
O=C(O)c1cccc(S(=O)(=O)Nc2ccccc2Cl)c1,i,i,95,i
O=C(Nc1cccc(-c2cn3ccccc3n2)c1)c1cccc(Cl)c1,i,57,i,i
CCC(C)(C)NC(=O)C(OC(=O)c1cc2sccc2n1C)c1ccc(OC)cc1 (configuration not stated),i,i,i,i
COc1ccc(N2CCN(C(=O)c3ccc(NS(=O)(=O)c4ccccc4)cc3)CC2)cc1,i,i,i,i
CCN1CCN(CC(=O)Nc2cc(C)c(C)cc2[N+](=O)[O-])CC1,nt,i,nt,nt
Cc1noc(C)c1S(=O)(=O)N1CCC2(CC1)OCCO2,i,i,88,95
Cn1cc([N+](=O)[O-])c(C(=O)Nc2nc(-c3ccc(Cl)cc3)cs2)n1,i,98,i,i
COc1ccc2ccccc2c1C1CC(=O)N2CN(C3CCCCC3)CSC2=C1C#N (configuration not stated),i,nt,i,i
COc1ccccc1C1=NNC(=Nc2cccc(S(=O)(=O)N(C)C)c2)SC1,nt,i,nt,nt
O=C(Nc1nc2c(s1)COc1ccccc1-2)c1cccs1,i,i,i,i
Cc1ccc(-c2nc(NC(=O)c3nn(C)cc3[N+](=O)[O-])sc2C)cc1,i,87,92,i
